PubChem BioAssay (EPA / NIEHS)
The source made the active and inactive calls. The calls were made as follows: active = hit-call score of the fitted dose curve at least 0.9, where 1 is the maximum; inactive = score below 0.9.

assay: APR_HepG2_MitoMass_1hr: Apredica 1-hour HepG2 Assay for Mitochondrial Mass (AID 2282674); conditions: high-content imaging, actives raise or lower the signal
Procedure: APR_HepG2_1hr is a cell-based, multiplexed-readout assay that uses HepG2, a human liver cell line, with measurements taken at 1 hour after chemical dosing in a 384-well plate.APR_HepG2_MitoMass_1hr is one of 10 assay component(s) measured or calculated from the APR_HepG2_1hr assay. It is designed to make measurements of cell phenotype, a form of morphology reporter, as detected with fluorescence intensity signals by HCS Fluorescent Imaging technology.Data from the assay component APR_HepG2_MitoMass_1hr was analyzed into 1 assay endpoint. This assay endpoint, APR_HepG2_MitoMass_1hr, was analyzed with bidirectional fitting relative to DMSO as the negative control and baseline of activity. Using a type of morphology reporter, gain or loss-of-signal activity can be used to understand changes in the signaling. Furthermore, this assay endpoint can be referred to as a primary readout, because this assay has produced multiple assay endpoints where this one serves a signaling function. To generalize the intended target to other relatable targets, this assay endpoint is annotated to the cell morphology intended target family, where the subfamily is organelle conformation.
Cells were treated with dimethyl sulfoxide (DMSO) as a solvent control at a final concentration of 0.5% v/v or with compounds in DMSO with a resulting final DMSO concentration of 0.5% v/v. Compound treatment was done at concentrations of 0.39, 0.78, 1.56, 3.12, 6.24, 12.5, 25, 50, 100, and 200 uM in duplicate on each plate. Cells were treated with compounds for 1, 24, or 72 hr. Carbonyl […] m-chloro-phenylhydrazone (CCCP) and taxol were used as positive controls for mitochondrial function and cytoskeletal stability, respectively; DMSO served as the negative control for this experiment. Cells were fixed by the direct addition of 50 uL formaldehyde in Hank's Balanced Salt Solution (HBSS) to a final concentration of 3.7%. After incubation in the fixation medium for 30 min at room temperature (293-298 K), cells were rinsed twice with HBSS and treated with cell permeabilization buffer (16 uL of 0.5% Triton X-100) for 10 min at room temperature (293-298 K) before labeling. For mitochondrial membrane potential and mitochondrial measurements, pre-fixed cells were incubated with 50 uL of MitoTracker Red CMXRos (Invitrogen) at a concentration of 250 nM for 30 min before fixation. In the remaining cases, post-fixed cells were labeled by incubation with a multiplexed mixture of primary antibodies in HBSS for 60 min at room temperature (293-298 K) to detect immunoreactivity of c-Jun (1:500), phospho-histone H3 (1:100), phospho-histone H2A.x (1:200), p53 (1:400), alpha-tubulin (1:200) and Hoechst 33342 (2 ug/mL). Cells were labeled for multiplexed imaging on two separate plates: a) Hoechst 33342, MitoTracker Red, phospho-histone H3, and alpha-tubulin, and b) Hoechst 33342, phospho-histone H2A.x, and c-Jun. A final rinse with HBSS (50 uL) was performed before analysis. The primary and secondary antibodies for the proteins were phospho-histone H3 (rabbit anti-phospho-histone H3 and FITC-donkey anti-rabbit IgG), phospho-histone H2A.x (mouse anti-phospho-histone H2A.x and FITC-donkey anti-mouse IgG), c-Jun (rabbit anti-phospho-c-Jun and Cy3-donkey anti-rabbit IgG), p53 (sheep anti-p53 and Cy5-donkey anti-sheep IgG), alpha-tubulin (mouse anti-alpha-tubulin and Cy5-donkey anti-mouse IgG). These antibodies are available as the CellCiphr HepG2 assay kit (Millipore).Digital images of each well were captured using a Cellomics ArrayScan VTI (Thermo Scientific Cellomics) (0.8 NA objective, 0.63x optical coupler, and XF-93 filter set) at 20x magnification. The images were acquired using the autofocus feature of the ArrayScan instrument, which entails the following steps. First, the camera focuses on channel 1 (Hoechst 33342), where nuclei are identified. Second, a Z offset of 1 um is used for capturing mitochondria (MitoTracker Red). Third, a Z offset of -2 um is used for capturing the cytoskeleton (tubulin). […]

Row | SMILES | outcome | AC50
1 | COC(=O)c1ccccc1S(=O)(=O)NC(=O)Nc1nc(C)nc(OC)n1 | inactive | –
2 | CNC(=O)CSP(=S)(OC)OC | inactive | –
3 | O=C(O)COc1ccc(Cl)cc1Cl | inactive | –
4 | CNC(=O)Oc1cccc(N=CN(C)C)c1 | inactive | –
5 | Cc1[nH]c(=O)n(C(C)(C)C)c(=O)c1Cl | inactive | –
6 | CC(C)(C)C(O)/C(=C\c1ccc(Cl)cc1Cl)n1cncn1 (stereo not given) | inactive | –
7 | COc1nn(CSP(=S)(OC)OC)c(=O)s1 | inactive | –
8 | OCCOc1ccccc1 | inactive | –
9 | COC(=O)c1ccccc1CS(=O)(=O)NC(=O)Nc1nc(OC)cc(OC)n1 | inactive | –
10 | O=C(NC(=O)c1c(F)cccc1F)Nc1ccc(OC(F)(F)C(F)OC(F)(F)F)c(Cl)c1 (stereo not given) | inactive | –
11 | C[C@H]1[C@H](c2ccc(Cl)cc2)SC(=O)N1C(=O)NC1CCCCC1 | inactive | –
12 | CC(C)(C)C(O)C(Oc1ccc(Cl)cc1)n1cncn1 (stereo not given) | inactive | –
13 | [2H]C1([2H])[n+]2ccccc2-c2cccc[n+]2C1([2H])[2H] | inactive | –
14 | N#CN | inactive | –
15 | O=C1c2ccccc2C(=O)N1SC(Cl)(Cl)Cl | inactive | –
16 | CNC(=O)/C=C(\C)OP(=O)(OC)OC | inactive | –
17 | CCN(CC)C(=O)SCc1ccc(Cl)cc1 | inactive | –
18 | O=C(O)CCCOc1ccc(Cl)cc1Cl | inactive | –
19 | Oc1ccc(Cl)cc1Cc1ccccc1 | inactive | –
20 | CCc1ccc(C(=O)NN(C(=O)c2cc(C)cc(C)c2)C(C)(C)C)cc1 | inactive | –

Row | SMILES | outcome | AC50
21 | CCCN(CCC)c1c([N+](=O)[O-])cc(C(F)(F)F)cc1[N+](=O)[O-] | inactive | –
22 | CCCN(CCOc1c(Cl)cc(Cl)cc1Cl)C(=O)n1ccnc1 | inactive | –
23 | O=S(=O)(O)C(F)(F)C(F)(F)C(F)(F)C(F)(F)C(F)(F)C(F)(F)C(F)(F)C(F)(F)F | inactive | –
24 | Clc1ccccc1-c1nnc(-c2ccccc2Cl)nn1 | inactive | –
25 | O=[N+]([O-])/N=C1\NCCN1Cc1ccc(Cl)nc1 | inactive | –
26 | N#Cc1c(Cl)c(Cl)c(Cl)c(C#N)c1Cl | – | 5.34 µM (active)
27 | O=C(O)C(F)(F)C(F)(F)C(F)(F)C(F)(F)C(F)(F)C(F)(F)C(F)(F)F | inactive | –
28 | CCC(C)(C)C(=O)OC1=C(c2ccc(Cl)cc2Cl)C(=O)OC12CCCCC2 | inactive | –
29 | CC(C)OC(=O)Nc1cccc(Cl)c1 | inactive | –
30 | CC(C)N(C(=O)COc1nnc(C(F)(F)F)s1)c1ccc(F)cc1 | inactive | –
31 | CCS(=O)(=O)c1cccnc1S(=O)(=O)NC(=O)Nc1nc(OC)cc(OC)n1 | inactive | –
32 | CC1(C)C(C=C(Cl)Cl)C1C(=O)OC(C#N)c1ccc(F)c(Oc2ccccc2)c1 (stereo not given) | inactive | –
33 | Oc1cc(Cl)ccc1Oc1ccc(Cl)cc1Cl | – | 170 µM (active)
34 | COP(=S)(OC)Oc1ccc(SC)c(C)c1 | inactive | –
35 | ClC1C(Cl)C(Cl)C(Cl)C(Cl)C1Cl (stereo not given) | inactive | –
36 | CC1(c2ccc(Oc3ccccc3)cc2)OC(=O)N(Nc2ccccc2)C1=O (stereo not given) | inactive | –
37 | CCOCN(C(=O)CCl)c1c(C)cccc1CC | inactive | –
38 | COc1cc(OC)nc(NC(=O)NS(=O)(=O)c2cc(NC=O)ccc2C(=O)N(C)C)n1 | inactive | –
39 | COC(=O)c1ccccc1S(=O)(=O)NC(=O)N(C)c1nc(C)nc(OC)n1 | inactive | –
40 | CCOC1Oc2ccc(OS(C)(=O)=O)cc2C1(C)C (stereo not given) | inactive | –
